Here are results for 16 molecules from PubChem BioAssay.

One may read the viability as a read-out of living cells in per cent, often relative to untreated cells. Usually inhibition stands for the change of the read-out against control, counted positive when it falls.

Active and inactive are the calls of the source.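 The calls were made as follows, unless noted: active = viability at or under a set limit in both replicates, limit being median viability minus 3 SD (cut at about 48% in these data, passing the limit was not always enough); inconclusive = at or under the limit in just one replicate; inactive = at or above the limit in both replicates.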

Assay [1] is described as follows: reducers of endogenous Her2 protein level, primary screen, SKBR3 breast tumor cells, AlphaScreen, ATP viability (AID 461;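 active = Her2 level under about 52% in both replicate screens, with viability over 70% of control, limit read from the data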;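 as to Her2 level: lower value means less Her2 protein in the cells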;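 as to viability: percent of carrier control wells set as 100% viability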). The following applies: 18-24 h, measured here: SKBR3 viability, ATP luminescence, at 10 µM. (In general: Bead proximity is the source of the signal in Alpha formats.)
Assay [2] has as its target Receptor tyrosine-protein kinase erbB-2 (Homo sapiens) (UniProt P04626). The description is as above. The following applies: 18-24 h, at 10 µM, stronger effect = lower value.
Assay [3] is described as follows: SK-BR-3 cell growth inhibitors, pilot screen, 24 h, human (AID 572;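 active = viability at or below 10% of carrier control in both of two separate runs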;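 also: compound exposure lasted between 18 and 24 h rather than exactly 24 h; 100% = carrier-treated control wells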). Particulars: SK-BR-3 viability, CellTiter-Glo luminescence, at 10 µM, stronger effect = lower value.
Assay [4] in a line: HUVEC growth inhibition – cell-based, human, primary screen (AID 575;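 active = viability at or below 30% in both replicate assays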;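 also: 100% = median of untreated cell wells with 0.1% DMSO on each plate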). Particulars: HUVEC proliferation, CellTiter-Glo luminescence, 72 h; at 10 µM; stronger effect = lower value. In general terms: ATP-based viability assays read luminescence as a measure of living cells.
Assay [5] in a line: growth inhibitors of H69AR lung tumor, primary screen, human, duplicate replicates (AID 580).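 Also: 100% = mean luminescence of untreated wells and 0% = no signal.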 The following applies: H69AR lung tumor cells viability, ATP luminescence, 72 h; at 10 µM; stronger effect = lower value.
Assay [6] is described as follows: reversal of MRP1-mediated doxorubicin resistance, pilot screen, H69AR cells, doxorubicin co-treatment (AID 601;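 active = viability loss from added drug above about 55%, and viability with drug at most 40%, in both replicates, limit read from the data, passing the limit was not always enough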). Particulars: CellTiter-Glo, 72 h, at 10 µM; for differential viability (reversal): stronger effect = higher value.
Assay [7] in a line: 384-well plate pilot, post-Golgi transport modulator project, inhibition of yeast transport mutant growth (AID 636; in the data active = inhibition above about 31%). The following applies: absorbance 615 nm, about 18 h, stronger effect = higher value.
A short description of assay [8]: growth suppression of yeast trafficking mutant, preliminary HTS, modulators of trafficking downstream of Golgi apparatus project, 1536-format plate, OD 615 nm (AID 637; in the data active = inhibition above about 30%). Particulars: yeast transport mutant growth, absorbance 615 nm, 18 h; stronger effect = higher value.
[9] abbreviates: H69AR cells + 2 uM doxorubicin, measured here: viability with 2 uM doxorubicin, stronger effect = lower value.
The mark [10] stands for this setting: H69AR cells, compound alone cytotoxicity.

Chain of Receptor tyrosine-protein kinase erbB-2 (Homo sapiens) (P04626 whole entry, looked up): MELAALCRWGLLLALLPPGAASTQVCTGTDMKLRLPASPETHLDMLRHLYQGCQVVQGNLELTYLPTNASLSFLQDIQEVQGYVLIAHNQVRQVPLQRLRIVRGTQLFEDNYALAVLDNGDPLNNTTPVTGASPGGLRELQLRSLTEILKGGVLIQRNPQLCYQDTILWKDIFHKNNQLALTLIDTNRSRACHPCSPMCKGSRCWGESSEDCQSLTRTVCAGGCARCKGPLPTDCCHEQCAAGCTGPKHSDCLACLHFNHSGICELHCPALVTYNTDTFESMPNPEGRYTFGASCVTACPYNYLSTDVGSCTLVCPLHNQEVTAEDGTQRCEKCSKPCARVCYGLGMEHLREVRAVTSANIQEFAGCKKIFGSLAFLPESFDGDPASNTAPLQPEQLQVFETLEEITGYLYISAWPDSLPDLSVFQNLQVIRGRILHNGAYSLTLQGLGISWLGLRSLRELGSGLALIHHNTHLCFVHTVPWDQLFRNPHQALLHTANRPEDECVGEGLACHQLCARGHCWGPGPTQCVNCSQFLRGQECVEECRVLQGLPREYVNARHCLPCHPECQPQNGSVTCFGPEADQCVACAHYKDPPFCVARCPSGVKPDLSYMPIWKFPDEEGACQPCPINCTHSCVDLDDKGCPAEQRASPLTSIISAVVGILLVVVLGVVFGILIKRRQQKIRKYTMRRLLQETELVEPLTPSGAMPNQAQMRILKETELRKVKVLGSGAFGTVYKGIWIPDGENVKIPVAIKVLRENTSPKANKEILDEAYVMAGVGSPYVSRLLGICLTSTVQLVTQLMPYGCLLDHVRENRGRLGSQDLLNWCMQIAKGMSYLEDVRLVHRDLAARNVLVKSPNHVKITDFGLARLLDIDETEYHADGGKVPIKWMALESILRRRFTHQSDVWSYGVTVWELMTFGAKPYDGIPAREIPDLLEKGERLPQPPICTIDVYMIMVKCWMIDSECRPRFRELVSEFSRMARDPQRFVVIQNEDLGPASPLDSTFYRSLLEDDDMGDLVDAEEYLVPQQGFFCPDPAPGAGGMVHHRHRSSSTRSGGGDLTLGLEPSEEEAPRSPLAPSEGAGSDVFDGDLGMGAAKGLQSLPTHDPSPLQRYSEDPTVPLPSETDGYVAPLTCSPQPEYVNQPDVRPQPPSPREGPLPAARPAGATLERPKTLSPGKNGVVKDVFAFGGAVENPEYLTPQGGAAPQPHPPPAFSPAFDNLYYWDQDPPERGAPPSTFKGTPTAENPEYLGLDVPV

Turning to `O=C1COc2ccc(C(=O)COC(=O)CCc3ccc(S(=O)(=O)N4CCOCC4)cc3)cc2N1`, the viability in assay [1] was 105%; in assay [3], 105% (inactive); in assay [4], 80.3% (inactive); in assay [5] it was 79% (inactive); in assay [6] (setting [9]), 89.4%; in assay [6] (setting [10]), 79%. Besides, in assay [2], the Her2 level was 98% (inactive). Further, the differential viability (reversal) in assay [6] (H69AR cells + 2 uM doxorubicin) was -10.4% (inactive). The figures for the inhibition in assay [7] and in assay [8] were 2.69% (inactive) and 1.67% (inactive), respectively.

As for `CC(C)(C)NC(=O)COC(=O)c1snc(C(=O)NC2CCCCC2)c1N`, the viability in assay [1] is 86%; in assay [3], 86% (inactive); in assay [4], 51.9% (inactive); in assay [5], 101% (inactive); in assay [6] (setting [9]) it was 88.1%; in assay [6] (setting [10]), 101%. In assay [2], the Her2 level is 75% (inactive). For the same molecule, the differential viability (reversal) in assay [6] (H69AR cells + 2 uM doxorubicin) was 12.7% (inactive). Moreover, the inhibition in assay [7] was -0.95% (inactive); in assay [8], 1.59% (inactive).

As for `COc1ccccc1N1CCN(S(=O)(=O)CC23CCC(CC2=O)C3(C)C)CC1` (stereo not given), the viability in assay [1] is 102%; in assay [3], 102% (inactive); in assay [4] it was 76.9% (inactive); in assay [5], 84.5% (inactive); in assay [6] (setting [9]), 83.6%; in assay [6] (setting [10]), 84.5%. The Her2 level in assay [2] is 94% (inactive). Further, in assay [6] (H69AR cells + 2 uM doxorubicin), the differential viability (reversal) is 0.875% (inactive). Besides, the inhibition in assay [7] is -0.52% (inactive); in assay [8], -3.67% (inactive).

Turning to `CC(=O)c1c(OCC(=O)O)ccc2c(C)cc(=O)oc12`, the viability was 136% in assay [1]; 136% (inactive) in assay [3]; 101% (inactive) in assay [4]; 91.8% (inactive) in assay [5]; 88.7% in assay [6] (setting [9]); 91.8% in assay [6] (setting [10]). Also, the Her2 level in assay [2] was 104% (inactive). In addition, the differential viability (reversal) in assay [6] (H69AR cells + 2 uM doxorubicin) was 3.1% (inactive). In addition, the inhibition in assay [7] is -5.66% (inactive); in assay [8], 6.07% (inactive).

For `Cc1ccc(-c2nc3cc(N)ccc3o2)cc1`, the viability in assay [1] is 104%; in assay [3], 104% (inactive); in assay [4], 72.6% (inactive); in assay [5], 79.9% (inactive); in assay [6] (setting [9]), 81.7%; in assay [6] (setting [10]) it was 79.9%. In addition, the Her2 level in assay [2] was 115% (inactive). In addition, the differential viability (reversal) in assay [6] (H69AR cells + 2 uM doxorubicin) was -1.81% (inactive). Further, the inhibition in assay [7] is -2.82% (inactive); in assay [8] it was -2.17% (inactive).

Take `COCCCn1c(SCC(=O)N2CCc3ccccc32)nnc1-c1ccoc1C`: the viability in assay [1] is 108%; in assay [3] it was 108% (inactive); in assay [4], 93.8% (inactive); in assay [5], 98.4% (inactive); in assay [6] (setting [9]) it was 96%; in assay [6] (setting [10]) it was 98.4%. Moreover, the Her2 level in assay [2] was 80% (inactive). Further, in assay [6] (H69AR cells + 2 uM doxorubicin), the differential viability (reversal) was 2.4% (inactive). The inhibition in assay [7] is -4.67% (inactive); in assay [8], 0.65% (inactive).

As to `CS(=O)(=O)N1CCc2cc(C(=O)N3CCCCC3)ccc21`, the viability was 89.5% in assay [1]; 89.5% (inactive) in assay [3]; 99.8% (inactive) in assay [4]; 96.6% (inactive) in assay [5]; 88.5% in assay [6] (setting [9]); 96.6% in assay [6] (setting [10]). For the same molecule, the Her2 level in assay [2] was 89% (inactive). For the same molecule, in assay [6] (H69AR cells + 2 uM doxorubicin), the differential viability (reversal) is 8.06% (inactive). Also, the inhibition in assay [7] was -3.42% (inactive); in assay [8], 1.75% (inactive).

For `COc1cc(N=c2ssnc2Cl)cc(OC)c1`, the viability in assay [1] was 84.5%; in assay [3] it was 84.5% (inactive); in assay [4], 78% (inactive); in assay [5], 3.23% (active); in assay [6] (setting [9]), 4.61%; in assay [6] (setting [10]) it was 3.23%. The Her2 level in assay [2] is 111% (inactive). For the same molecule, the differential viability (reversal) in assay [6] (H69AR cells + 2 uM doxorubicin) was -1.38% (inactive). For the same molecule, the inhibition in assay [7] is -5% (inactive); in assay [8], 0.48% (inactive).

In the case of `Cc1nnc2ccc(N3CCC4(CC3)OCCO4)nn12`, the viability in assay [1] was 101%; in assay [3] it was 101% (inactive); in assay [4], 100% (inactive); in assay [5], 108% (inactive); in assay [6] (setting [9]), 96.5%; in assay [6] (setting [10]) it was 108%. Moreover, the Her2 level in assay [2] is 89.5% (inactive). Moreover, the differential viability (reversal) in assay [6] (H69AR cells + 2 uM doxorubicin) was 11.1% (inactive). Also, the results for the inhibition in assay [7] and in assay [8] were -6.22% (inactive) and -3% (inactive), respectively.

Consider `Cc1ccc(S(=O)(=O)N(C)c2ccc(OCC(=O)OCc3c(C)noc3C)cc2)cc1`, for which the viability was 92.5% in assay [1]; 92.5% (inactive) in assay [3]; 95.4% (inactive) in assay [4]; 105% (inactive) in assay [5]; 98.6% in assay [6] (setting [9]); 105% in assay [6] (setting [10]). The Her2 level in assay [2] was 97% (inactive). Further, in assay [6] (H69AR cells + 2 uM doxorubicin), the differential viability (reversal) was 6.56% (inactive). In addition, the inhibition in assay [7] is -1.71% (inactive); in assay [8], -10.3% (inactive).

For `Cn1c(=O)[nH]c(=O)c2c1nc(N1CCCCCC1)n2CCCSc1nc2ccccc2o1`, the viability is 84.5% in assay [1]; 84.5% (inactive) in assay [3]; 66.4% (inactive) in assay [4]; 80.7% (inactive) in assay [5]; 43.7% in assay [6] (setting [9]); 80.7% in assay [6] (setting [10]). Moreover, the Her2 level in assay [2] is 80% (inactive). Besides, the differential viability (reversal) in assay [6] (H69AR cells + 2 uM doxorubicin) was 37% (inactive). The inhibition in assay [7] is -5.68% (inactive); in assay [8], 3.97% (inactive).

Turning to `COCCn1c(C)c(C(=O)O)sc1=S`, the viability in assay [1] is 99%; in assay [3], 99% (inactive); in assay [4], 108% (inactive); in assay [5], 104% (inactive); in assay [6] (setting [9]) it was 91.3%; in assay [6] (setting [10]), 104%. The Her2 level in assay [2] was 118% (inactive). The differential viability (reversal) in assay [6] (H69AR cells + 2 uM doxorubicin) was 12.4% (inactive). For the same molecule, the inhibition in assay [7] was 0.79% (inactive); in assay [8] it was -6.5% (inactive).

As for `CCOC(=O)c1sc2nc3c(cc2c1N)COC(C)(C)C3`, the viability was 97% in assay [1]; 97% (inactive) in assay [3]; 111% (inactive) in assay [4]; 98.4% (inactive) in assay [5]; 94.5% in assay [6] (setting [9]); 98.4% in assay [6] (setting [10]). For the same molecule, the Her2 level in assay [2] was 92% (inactive). Further, the differential viability (reversal) in assay [6] (H69AR cells + 2 uM doxorubicin) is 3.91% (inactive). In addition, the inhibition is -6.4% (inactive) in assay [7] and -3.23% (inactive) in assay [8].

For the molecule `CCC12CN3CC(CC)(CN(C1)C3c1ccc(OC(C)C)cc1)C2=O` (stereo not given), the viability in assay [1] is 94%; in assay [3], 94% (inactive); in assay [4], 110% (inactive); in assay [5] it was 105% (inactive); in assay [6] (setting [9]), 94.6%; in assay [6] (setting [10]) it was 105%. Besides, the Her2 level in assay [2] was 92% (inactive). Further, the differential viability (reversal) in assay [6] (H69AR cells + 2 uM doxorubicin) was 10.7% (inactive). For the same molecule, the inhibition is -3.78% (inactive) in assay [7] and -0.95% (inactive) in assay [8].

With `Cc1cncn1CCc1nc2c3ccccc3nc(=S)n2[nH]1`, the viability is 110% in assay [1]; 110% (inactive) in assay [3]; 89.2% (inactive) in assay [4]; 88.8% (inactive) in assay [5]; 92.9% in assay [6] (setting [9]); 88.8% in assay [6] (setting [10]). Besides, the Her2 level in assay [2] is 88.5% (inactive). Also, in assay [6] (H69AR cells + 2 uM doxorubicin), the differential viability (reversal) was -4.09% (inactive). Also, the inhibition in assay [7] was -3.68% (inactive); in assay [8], -4.13% (inactive).

With `COc1ccc2[nH]c(=O)c(CN(Cc3cccs3)Cc3nnnn3C(C)(C)C)cc2c1`, the viability in assay [1] is 77.5%; in assay [3], 77.5% (inactive); in assay [4] it was 58.7% (inactive); in assay [5], 73.5% (inactive); in assay [6] (setting [9]), 66.2%; in assay [6] (setting [10]) it was 73.5%. Further, the Her2 level in assay [2] is 90% (inactive). Besides, in assay [6] (H69AR cells + 2 uM doxorubicin), the differential viability (reversal) is 7.29% (inactive). The inhibition was -6.13% (inactive) in assay [7] and -0.95% (inactive) in assay [8].
